# Measured values reported in PubChem BioAssay (NCATS).
# Values joined by “and” are separate entries in the source; they are usually repeats but may differ in a detail not shown here. Equal entries are not always repeated. Records with an inconclusive call do not appear. Active and inactive are the calls of the source. Unless noted, calls follow the shape of the dose curve; as a rule, active = well fitted curve in the direction sought with a large enough effect; inconclusive = small, poorly fitted or top-dose-only effect, or another doubt; inactive = no such curve, though single readings can be large; an effect the other way counts as inactive or inconclusive.
# Experiments:
# [1] = NCATS anti-infectives library activity on HEK293 viability as a counter-qHTS vs the C. elegans viability qHTS (AID 1745854); also: % is scaled to controls: 0 for no effect and ±100 for the full control effect
# Outline: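 Cytotoxicity counter-screen to a worm viability qHTS: CellTiter-Glo luminescence read 10 min after reagent addition. Compounds (final up to 41.7 uM, a 1:5 dilution series) incubated 24 hr at 37C with 1,500 HEK293 cells per well; digitonin control.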
# [2] = Viability counterscreen for antagonist of constitutive androstane receptor (CAR) against the NCATS DSHEA and TCM libraries (AID 1794837);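 also: compound exposure lasted 24 h before viability reading; 0% is about no effect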
# Outline: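 Cells: HepG2 line carrying CYP2B6 reporter and hCAR, seeded and attached 5 h. Then pin-transferred test substances plus agonist CITCO at 48 uM final; 24 h incubation; fluorogenic viability reagent, 1 h.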
# [3] = Viability counterscreen for agonist of constitutive androstane receptor (CAR) against the NCATS DSHEA and TCM libraries (AID 1794838);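 also: HepG2 cells with CYP2B6 reporter and hCAR plus 0.75 µM PK11195 antagonist; 0% is about no effect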
# Outline: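 Cell health was measured as CellTiter-Fluor signal in HepG2-CYP2B6-hCAR cells treated for 24 h with substances alongside the hCAR antagonist PK11195 (0.75 uM final).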
# [4] = biological target: Nuclear receptor subfamily 1 group I member 3 (Homo sapiens) (UniProt Q14994); test: Primary qHTS for agonist of constitutive androstane receptor (CAR) against the NCATS DSHEA and TCM libraries (AID 1794839);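 also: HepG2 cells expressing human CAR with a CYP2B6 reporter plus PK11195 antagonist; luciferase reporter luminescence read with ONE-Glo; 0% is about no effect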
# Outline: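 qHTS, agonist mode: HepG2-CYP2B6-hCAR, 2,500 cells/well, 5 h attach; cpds + PK11195 0.75 µM final; 24 h, 37 °C, 5% CO2. Readouts: CellTiter-Fluor (405/540 nm), then ONE-Glo luminescence.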
# [5] = HepG2 viability counterscreen (readout 2: ATP content) against the NCATS DSHEA and TCM libraries (AID 1794840); also: 0% is about no effect
# Outline: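 Same wells read twice: first fluorescence from cleaved GF-AFC substrate (25 uM final, 30 min, 37C) for live-cell protease, then CellTiter-Glo luminescence after 30 min at room temperature for ATP. HepG2 cells were exposed ~24 h to substances.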
# [6] = biological target: Catechol O-methyltransferase (Homo sapiens) (UniProt P21964); test: Confirmatory Screen for Target Class Profiling of Small Molecule Inhibitors of Methyltransferases (AID 1745852; calls by dose curve; as to activity change, negative = inhibition: % is scaled to controls: 0 for no effect and ±100 for the full control effect); conditions: MTase-Glo luminescence, SAH detection, recombinant enzyme; measured here: COMT max response; stronger effect = lower value
# [7] = biological target: Guanidinoacetate N-methyltransferase (Homo sapiens) (UniProt Q14353); test: as above; conditions: MTase-Glo luminescence, SAH detection, recombinant enzyme; activity change, negative = inhibition: at 57.3 µM (top of the series) unless noted
# [8] = biological target: Nicotinamide N-methyltransferase (Homo sapiens) (UniProt P40261); test: as above; conditions: MTase-Glo luminescence, SAH detection, recombinant enzyme; measured here: NNMT max response; stronger effect = lower value
# [9] = biological target: Phenylethanolamine N-methyltransferase (Homo sapiens) (UniProt P11086); test: as above; conditions: MTase-Glo luminescence, SAH detection, recombinant enzyme; measured here: PNMT max response; stronger effect = lower value
# [10] = NCATS anti-infectives library activity on the primary C. elegans qHTS viability assay (AID 1745855; calls by dose curve; also: potency is read from the fitted curve at half-maximal effect)
# Outline: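 GFP read-out by 488 nm laser cytometry at day 0, 3 and 7, gated on object perimeter, area and peak intensity, scored viability of PE254-GFP-FLuc worms exposed to compound in S medium with bacterial capsules at 21 °C.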
# Phenylethanolamine N-methyltransferase (Homo sapiens), sequence (P11086 whole entry, looked up): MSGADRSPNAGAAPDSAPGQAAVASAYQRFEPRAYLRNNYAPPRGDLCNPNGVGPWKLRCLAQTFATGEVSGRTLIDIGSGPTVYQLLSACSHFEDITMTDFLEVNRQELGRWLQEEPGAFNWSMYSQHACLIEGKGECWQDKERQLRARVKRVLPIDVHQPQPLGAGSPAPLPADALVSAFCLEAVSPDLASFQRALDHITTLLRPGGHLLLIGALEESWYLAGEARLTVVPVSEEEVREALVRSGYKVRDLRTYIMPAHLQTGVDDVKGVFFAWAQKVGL
# Catechol O-methyltransferase (Homo sapiens), sequence (P21964 whole entry, looked up): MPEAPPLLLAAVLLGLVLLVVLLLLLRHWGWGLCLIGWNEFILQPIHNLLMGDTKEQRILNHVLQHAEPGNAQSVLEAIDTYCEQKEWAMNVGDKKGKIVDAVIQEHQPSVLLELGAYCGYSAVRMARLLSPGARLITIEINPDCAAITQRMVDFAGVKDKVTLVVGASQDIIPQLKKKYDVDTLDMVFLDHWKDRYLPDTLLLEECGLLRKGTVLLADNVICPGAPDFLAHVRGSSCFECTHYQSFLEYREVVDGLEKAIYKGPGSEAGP
# Nicotinamide N-methyltransferase (Homo sapiens), sequence (P40261 whole entry, looked up): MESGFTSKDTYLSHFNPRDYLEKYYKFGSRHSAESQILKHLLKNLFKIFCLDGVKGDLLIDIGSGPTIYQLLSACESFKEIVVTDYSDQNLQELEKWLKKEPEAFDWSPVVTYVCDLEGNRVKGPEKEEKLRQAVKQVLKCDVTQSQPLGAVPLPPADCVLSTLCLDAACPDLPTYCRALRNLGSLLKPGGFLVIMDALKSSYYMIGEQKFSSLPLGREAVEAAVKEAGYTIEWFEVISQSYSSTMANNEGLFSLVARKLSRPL
# Nuclear receptor subfamily 1 group I member 3 (Homo sapiens), sequence (Q14994 whole entry, looked up): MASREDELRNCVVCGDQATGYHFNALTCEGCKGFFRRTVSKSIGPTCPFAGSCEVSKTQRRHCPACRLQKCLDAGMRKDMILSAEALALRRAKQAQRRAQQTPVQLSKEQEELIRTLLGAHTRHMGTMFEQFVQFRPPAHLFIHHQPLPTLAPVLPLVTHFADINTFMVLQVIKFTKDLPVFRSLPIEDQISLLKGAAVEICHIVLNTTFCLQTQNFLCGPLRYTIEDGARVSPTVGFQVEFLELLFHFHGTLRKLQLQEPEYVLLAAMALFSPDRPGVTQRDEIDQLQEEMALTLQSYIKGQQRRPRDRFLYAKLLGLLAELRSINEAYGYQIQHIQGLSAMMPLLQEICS
structure (smiles),measurement,setting,value
Cc1cnc(NC(=O)C2=C(O)c3ccccc3S(=O)(=O)N2C)s1,outcome,[1],inactive
Nc1nc2c(ncn2COCCO)c(=O)[nH]1,outcome,[1],inactive
Nc1nc2[nH]cc(CCc3ccc(C(=O)N[C@@H](CCC(=O)O)C(=O)O)cc3)c2c(=O)[nH]1,outcome,[1],inactive
NC(=O)c1cnccn1,outcome,[2],inactive
same,outcome,[3],inactive
same,outcome,[4],inactive
same,outcome,[5],inactive
CCCC(CCC)C(=O)O,outcome,[1],inactive
NC[C@H](O)c1ccc(O)c(O)c1,activity,[6],45.4%
same,"activity change, negative = inhibition",[7],-4.17%
same,activity,[8],2.1%
same,activity,[9],21.8%
c1ccc([C@H]2CN3CCSC3=N2)cc1,outcome,[1],inactive
same,Potency,[10],5.15 µM (active)
CNC(=O)c1ccc(N2C(=S)N(c3ccc(C#N)c(C(F)(F)F)c3)C(=O)C2(C)C)cc1F,outcome,[1],inactive
CCCCCCCc1ccc(CCc2cccc(O)c2C(=O)O)cc1,activity,[6],-2.12%
same,"activity change, negative = inhibition",[7],-1.62%
same,activity,[8],-13.2%
same,activity,[9],1.23%
CNCc1ccc(-c2[nH]c3cc(F)cc4c3c2CCNC4=O)cc1,activity,[6],-6.4%
same,"activity change, negative = inhibition",[7],-1.39%
same,activity,[8],-24.3%
same,activity,[9],-15.2%
same,outcome,[1],inactive
CS(=O)(=O)c1cccc(CNc2nc(Nc3ccc4c(c3)CCC(=O)N4)ncc2C(F)(F)F)c1,activity,[6],-9.69% and -3.27%
same,"activity change, negative = inhibition",[7],-3.15% and 1.66%
same,activity,[8],-47.6% and -27.3%
same,activity,[9],-7.63% and -9.92%
CCc1cncnc1N1CCN(Cc2nc3ccc(C(F)(F)F)cc3[nH]2)CC1,activity,[6],1.23%
same,"activity change, negative = inhibition",[7],5.86%
same,activity,[8],-37.3%
same,activity,[9],-14.9%
CCN(CC)CCCC(C)Nc1ccnc2cc(Cl)ccc12 (stereo unspecified),activity,[6],-0.478%
same,"activity change, negative = inhibition",[7],2.04% [at 9.47 µM]
same,activity,[8],3.54%
same,activity,[9],0.752%
Cc1[nH]c(=O)c(C#N)cc1-c1ccc2nccn2c1,activity,[6],4.51%
same,"activity change, negative = inhibition",[7],5.86%
same,activity,[8],-3.4%
same,activity,[9],4.35%
CCCc1nc2c(C)cc(-c3nc4ccccc4n3C)cc2n1Cc1ccc(-c2ccccc2C(=O)O)cc1,outcome,[1],inactive
